Source: PubChem BioAssay (The Scripps Research Institute Molecular Screening Center)
SRC3 TRFRET art: TR-FRET detection interference compounds, artefact control for PPARgamma SRC-3 recruitment agonists, biochemical, TR-FRET ratio; TR-FRET artefact counter-screen, PPARgamma/SRC-3 format; active compounds read high; AID 1048, 2008; TR-FRET ratio at 8 µM; hit rate 0.39% among 99,000
PPARg SRC3 recr: PPARgamma agonists recruiting SRC-3 coactivator, primary screen, biochemical. hit rate 0.26% among 200,000. biochemical PPARgamma/SRC-3 coactivator recruitment assay. activation, % at 8 µM. AID 731, 2007; in the data active = activation above about 23%;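 note: 0% = DMSO and 100% = reference agonist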
Target sequence (P37231 whole entry, looked up): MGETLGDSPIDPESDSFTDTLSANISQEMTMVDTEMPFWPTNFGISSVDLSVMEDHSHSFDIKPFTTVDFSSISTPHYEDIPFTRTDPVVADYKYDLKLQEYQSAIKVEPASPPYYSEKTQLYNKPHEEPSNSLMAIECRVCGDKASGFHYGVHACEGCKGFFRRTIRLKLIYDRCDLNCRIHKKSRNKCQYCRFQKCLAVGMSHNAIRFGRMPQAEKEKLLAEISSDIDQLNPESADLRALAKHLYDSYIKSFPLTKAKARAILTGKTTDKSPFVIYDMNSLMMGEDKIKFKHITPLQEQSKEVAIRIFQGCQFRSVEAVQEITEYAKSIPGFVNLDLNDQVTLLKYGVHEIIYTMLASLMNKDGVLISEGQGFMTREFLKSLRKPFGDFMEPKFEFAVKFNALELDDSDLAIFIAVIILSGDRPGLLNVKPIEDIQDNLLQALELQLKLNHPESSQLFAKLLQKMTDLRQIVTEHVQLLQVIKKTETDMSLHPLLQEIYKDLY
SRC1 TRFRET art: TR-FRET detection interference compounds, primary screen, artefact control for PPARgamma SRC-1 recruitment agonists, biochemical, TR-FRET emission ratio | hit rate 0.34% among 99,000 | TR-FRET ratio at 8 µM | AID 1051, 2008 | TR-FRET detection artefact counter-screen; active compounds read high; in the data active = TR-FRET ratio above about 2300
PPARg SRC1 recr: PPARgamma agonists recruiting SRC-1 coactivator, primary screen, biochemical. Peroxisome proliferator-activated receptor gamma (Homo sapiens), P37231. hit rate 0.41% among 200,000. activation, % at 8 µM. PPARgamma-SRC-1 coactivator recruitment biochemical assay; in the data active = activation above about 19%;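 note: 0% = DMSO and 100% = reference agonist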
SRC2 TRFRET art: TR-FRET signal artefacts, primary screen, artefact control for PPARgamma SRC-2 agonist project, biochemical; hit rate 0.4% among 200,000; TR-FRET artefact counter-screen; active compounds read high; TR-FRET ratio at 8 µM
PPARg SRC2 recr: agonists of PPARg-SRC-2 recruitment, primary screen, biochemical, HTS. Peroxisome proliferator-activated receptor gamma (Homo sapiens), P37231. PPARgamma LBD-SRC-2 recruitment. activation, % at 8 µM. hit rate 0.34% among 200,000. AID 1032, 2008; in the data active = activation above about 22%;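 note: 0% = vehicle and 100% = reference agonist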
Numbers without * were called inactive; · = no result shown. In the library only some 0.9% were active in any assay of this set; here they are far more common. Cut-off read from the data, not from the text of the source, unless noted: active = TR-FRET ratio above about 2000; inactive = the rest.

SMILES	SRC3 TRFRET art	PPARg SRC3 recr	SRC1 TRFRET art	PPARg SRC1 recr	SRC2 TRFRET art	PPARg SRC2 recr
CCS(=O)(=O)N1CCN(c2nc(-c3ccccc3)cs2)CC1	2121*	10	1774	9	1453	5
Cc1ccc([N+](=O)[O-])cc1N	1774	-1	2200	2	1648	5
CC(=O)Nc1c(O)nc(SCC(=O)Nc2ccc(C(C)=O)cc2)[nH]c1=O	·	26*	·	5	1727	8
N#Cc1cc2c(nc1SCC(=O)Nc1sc3c(c1C#N)CCC3)CCCC2	·	2	·	14	1572	10
c1ccc(Sc2ncnc3c2oc2ccccc23)nc1	·	7	·	2	1640	15
CCC(C)n1c(SCC(=O)Nc2cc(C)on2)nc2ccccc2c1=O (stereo not drawn)	·	-4	·	4	1498	1
NNc1nc2c(-c3ccc(F)cc3)nnn2c2ccccc12	1482	6	1861	24*	1767	9
COc1ccc(CC(=O)NCc2nnc(SCC(=O)Nc3ccccc3)n2C)cc1	1639	1	1814	7	1582	8
O=C(CSc1ncnc2c1oc1ccccc12)NCC1CCCO1 (stereo not drawn)	·	131*	·	95*	3902*	110*
Cc1ccc(N2C(=O)C3CCC(c4ccccc4)CC3C2=O)cc1 (stereo not drawn)	1599	0	2647*	37*	1420	-3
COc1ccc(C(=O)N=c2sc3ccccc3n2C)cc1OC	1605	4	4952*	168*	1578	-2
CCNc1nc(Oc2ccc(F)cc2)cc(C(F)(F)F)n1	1498	4	1898	-3	1629	4
CCCC(=O)Nc1nnc(-c2ccco2)s1	·	7	·	13	1854	5
CCOC(=O)C1=C(C)OC(N)=C(C#N)C1c1cc2ccccc2nc1N1CCCCC1 (stereo not drawn)	·	26*	·	15	1713	15
COc1ccc(C2CC(c3ccccc3)=NN2C(=O)COC(=O)c2cnc(Cl)c(Cl)c2)cc1 (stereo not drawn)	1351	-7	1574	-3	1668	-15
CCCCNC(=S)Nc1ccc(-c2nc3ccc(C)cc3s2)cc1	1753	2	1999	3	1744	15
COc1ccc(-c2cc(=O)c3ccccc3s2)cc1	·	0	·	0	1505	-4
Cc1ccc(C(=O)CSc2nc(-c3ccccc3)ccc2C#N)cc1	1806	1	2016	9	1714	5
CCCCC(CC)c1nnc(NC(=O)c2cccs2)s1 (stereo not drawn)	1670	6	1873	-2	1818	22*
O=C(COc1ccccc1-c1ccccc1)NCc1ccco1	1556	-5	4796*	54*	1456	3
O=C(CN1C(=O)C2CC=CCC2C1=O)Nc1nc2ccccc2s1 (stereo not drawn)	1509	2	1678	-4	1546	-4
COC(=O)c1ccccc1NC(=O)c1cn(-c2ccc(C)c(C)c2)c(=O)c2ccccc12	1579	9	1931	1	1685	3
O=C(Nc1ccccn1)c1cc(-c2cccc(Cl)c2)nc2ccccc12	2298*	2	2351*	14	1804	5
CC(C)Cc1c2c([nH]c(=S)c1C#N)CCCC2	1737	4	1994	11	1622	4
CCCCSc1nnc([C@H](C)NC(=O)OC(C)(C)C)o1	·	-7	·	1	2298*	39*
FC(F)(F)c1nc(=S)c2ccccc2[nH]1	2198*	21	2370*	23*	2366*	27*
O=C(C1=C[C@@H](c2ccc(C(F)(F)F)cc2)C[C@@H](OCCCCO)O1)N1CCN(Cc2ccc3c(c2)OCO3)CC1	1594	32*	1799	10	1423	0
Cc1ccc(-n2c(N)c(C(=O)N3CCN(C)CC3)sc2=S)cc1	·	30*	·	3	1307	-4
